Measured values reported in PubChem BioAssay (NCATS).
Records with an inconclusive call do not appear. Calls of active or inactive are those of the source. Calls come from the whole dose curve; as a rule, active = well fitted cell-killing curve with a large enough effect; inconclusive = small, poorly fitted or top-dose-only effect, or effect the other way; inactive = flat fitted curve, though single readings scatter.

Columns and labels:
Assay in all cases: Primary qHTS to identify gynecologic anti-cancer compounds using libraries of approved drugs and bioactive compounds (AID 1345084); note: nearly all actives have a fitted effect of over 55% in size
Conditions in all cases: Gynecologic cancer cell panel viability, ATPlite luminescence, 48 h; series mostly up to 57.5 µM
JEG-3 = system: JEG-3
In short: (§1)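 Cells, 1,000 per well, were allowed to settle for 16 h at 37 C before compound addition. Five concentrations were tested for 48 h, and viability was read by ATPlite luminescence after 15 min at room temperature.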

OV90 = system: OV90
In short: as §1

PA-1 = system: PA-1
In short: as §1

SKOV3 = system: SKOV3
In short: as §1

Tov-21-G = system: Tov-21-G
In short: as §1

Tov112D = system: Tov112D
In short: as §1
% is set by controls: 0 for no effect and ±100 for the full control effect.

OC[C@H]1O[C@@H](OC[C@H]2O[C@@H](OC/C=C/c3ccccc3)[C@H](O)[C@@H](O)[C@@H]2O)[C@@H](O)[C@@H]1O
inactive: Potency (JEG-3) | Potency (OV90) | Potency (PA-1) | Potency (SKOV3) | Potency (Tov-21-G) | Potency (Tov112D)

C=C1CCC2C(C)(C(=O)O)CCCC2(C)C1CC/C(=C\CO)CO (stereo unspecified)
inactive: Potency (JEG-3) | Potency (OV90) | Potency (PA-1) | Potency (SKOV3) | Potency (Tov-21-G) | Potency (Tov112D)

CCOc1ccc(S(=O)(=O)n2c(C)nc3ccccc32)cc1
inactive: Potency (JEG-3) | Potency (OV90) | Potency (PA-1) | Potency (SKOV3) | Potency (Tov-21-G) | Potency (Tov112D)

C[C@H]1CC(=O)Nc2cccc(-c3cnn(C(C)(C)C)c3)c2N1
inactive: Potency (JEG-3) | Potency (OV90) | Potency (PA-1) | Potency (SKOV3) | Potency (Tov-21-G) | Potency (Tov112D)

CC1(C)C[C@H](O)C[C@@]2(C)OC(=O)C=C12
inactive: Potency (JEG-3) | Potency (OV90) | Potency (PA-1) | Potency (SKOV3) | Potency (Tov-21-G) | Potency (Tov112D)

C/C=C/C=C/C(=O)N1CC[C@]23c4ccccc4N[C@H]4N(C)c5cccc6c5[C@@]42CCN([C@H]6C2OC2(C)C)[C@H]13 (stereo partly specified)
inactive: Potency (JEG-3) | Potency (OV90) | Potency (PA-1) | Potency (SKOV3) | Potency (Tov-21-G) | Potency (Tov112D)

CC(C)=CCC/C(C)=C/Cc1ccc(O)c(C2OC(=O)c3cc(C(=O)O)cc(O)c32)c1O (stereo unspecified)
inactive: Potency (JEG-3) | Potency (OV90) | Potency (PA-1) | Potency (SKOV3) | Potency (Tov-21-G) | Potency (Tov112D)

CC1(C)CC[C@]2(C(=O)O[C@@H]3O[C@H](CO)[C@@H](O)[C@H](O)[C@H]3O)CC[C@]3(C)C(=CCC4[C@@]5(C)CC[C@H](O[C@@H]6O[C@H](C(=O)O)[C@@H](O)[C@H](O[C@@H]7O[C@H](CO)[C@H](O)[C@H](O)[C@H]7O)[C@H]6O)C(C)(C)C5CC[C@]43C)C2C1 (stereo partly specified)
inactive: activity change, negative = cytotoxicity (JEG-3) 4.29% [at 11.6 µM] | activity change, negative = cytotoxicity (OV90) 1.32% [at 11.6 µM] | activity change, negative = cytotoxicity (PA-1) -14.7% [at 11.6 µM] | activity change, negative = cytotoxicity (SKOV3) 12.6% [at 11.6 µM] | activity change, negative = cytotoxicity (Tov-21-G) -0.142% [at 11.6 µM] | activity change, negative = cytotoxicity (Tov112D) -2.13% [at 11.6 µM]

OC[C@H]1O[C@@H](OCCc2ccccc2)[C@H](O[C@@H]2OC[C@](O)(CO)[C@H]2O)[C@@H](O)[C@@H]1O
inactive: Potency (JEG-3) | Potency (OV90) | Potency (PA-1) | Potency (SKOV3) | Potency (Tov-21-G) | Potency (Tov112D)

C/C1=C\CCC2=C[C@@H](OC2=O)c2c(C)coc2C1
inactive: Potency (JEG-3) | Potency (OV90) | Potency (PA-1) | Potency (SKOV3) | Potency (Tov-21-G) | Potency (Tov112D)

CC1(C(=O)O)CCCC2(C)C3=CCC4CC3(CCC12)CC4CO (stereo unspecified)
inactive: Potency (JEG-3) | Potency (OV90) | Potency (PA-1) | Potency (SKOV3) | Potency (Tov-21-G) | Potency (Tov112D)
